The target in assay [1] is Tumor necrosis factor receptor superfamily member 10B (Homo sapiens) (UniProt O14763). In words: viability loss of caspase-8 NB7 cells with TRAIL – with/without TRAIL, luminescence panel, confirmation (AID 651596). Conditions: NB7 neuroblastoma + caspase-8, TRAIL sensitization, NB7 Caspase-8, with TRAIL, mean of runs, at 10 µM, stronger effect = higher value.
Assay in assay [2]: as above
Conditions: NB7 neuroblastoma + caspase-8, without TRAIL, NB7 Caspase-8, without TRAIL, mean of runs, at 10 µM.

Chain of Tumor necrosis factor receptor superfamily member 10B (Homo sapiens) (O14763 whole entry, looked up): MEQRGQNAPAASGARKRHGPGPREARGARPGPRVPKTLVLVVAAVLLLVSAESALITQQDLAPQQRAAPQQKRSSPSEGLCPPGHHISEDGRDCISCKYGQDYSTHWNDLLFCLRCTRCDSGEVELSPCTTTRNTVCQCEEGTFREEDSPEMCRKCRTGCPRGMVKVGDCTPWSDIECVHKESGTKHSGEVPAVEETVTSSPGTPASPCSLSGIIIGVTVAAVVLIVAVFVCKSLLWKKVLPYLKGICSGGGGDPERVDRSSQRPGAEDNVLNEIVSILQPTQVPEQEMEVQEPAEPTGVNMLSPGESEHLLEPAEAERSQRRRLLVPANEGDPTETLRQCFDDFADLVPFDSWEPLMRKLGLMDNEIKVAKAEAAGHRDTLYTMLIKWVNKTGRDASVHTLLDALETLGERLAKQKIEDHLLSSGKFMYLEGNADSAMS

As for `CCOC(=O)c1cnc2c(-c3ccccc3)cnn2c1C`, the activity in assay [1] amounted to 50%; in assay [2] it was 35.7%.
For `CC(C)(C)c1ccc(-c2noc(CCC(=O)Nc3cccnc3)n2)cc1`, in that order: 48.3% and 50.9%.
With `CN1CCN(c2nc(-c3ccc(C(C)(C)C)cc3)nc3ccccc23)CC1`, the activity in assay [1] was 67.9%; in assay [2] it was 69.6%.
The corresponding values for `Cc1ccc(C(=O)Nc2ncc3c(Cl)cccc3n2)cc1` are 91.5% and 89%.
The corresponding values for `CC(C)CC(=O)Nc1ccc(-c2cn3ccsc3n2)cc1` are 85.2% and 88.2%.
As to `O=C(Nc1nc2ccccc2[nH]1)c1ccc(OC(F)F)cc1`, the activity in assay [1] was 95.3%; in assay [2] it was 94.6%.
For `O=C(COc1ccc2c(c1)OCO2)Nc1nccs1`, in that order: 52.9% and 54%.
On to `Cc1ccc(Nc2nc(CSc3nnnn3C)cs2)cc1`, for which the results for the activity in assay [1] and in assay [2] were 23.2% and 8.93%, respectively.
On to `Cc1cc(C)cc(NC(=O)/C(C#N)=C/c2cn(CC(=O)NCc3ccco3)c3ccccc23)c1`, for which the activity stood at 62.1% in assay [1] and 77.7% in assay [2].
For `CCOc1cc(C(=O)O/N=C(\N)c2ccccn2)cc(OCC)c1OCC`, in that order: 91.1% and 78.5%.
The corresponding values for `C#CC(=O)N(c1ccc(OC)c(OC)c1)C(C(=O)NC1CCCC1)c1cccs1` (centres undefined) are 99.3% and 99.5%.
For `COc1ccccc1-c1cc2nc(-c3ccccc3)cc(N3CCN(C(=O)c4ccoc4)CC3)n2n1`, in that order: 78.4% and 62.7%.
For `O=c1[nH]c(/C=C/c2ccccc2F)nc2ccccc12`, the activity in assay [1] stood at 86.9%; in assay [2], 86.8%.
The corresponding values for `COc1cc2c(cc1NC(=O)c1cccc([N+](=O)[O-])c1)oc1ccccc12` are -1.55% and -9.4%.
The corresponding values for `COc1ccc(C2=NN(C(=O)COC(=O)c3ccc(S(C)(=O)=O)c([N+](=O)[O-])c3)C(c3ccco3)C2)cc1` (centres undefined) are 92.5% and 98.5%.
The corresponding values for `CCOC(=O)c1c(C)oc2c(F)c(F)c(F)c(F)c2c1=O` are 99.2% and 99.2%.
Regarding `Cc1cccc(NC(=S)N/N=C/c2ccc([N+](=O)[O-])s2)c1`, the activity in assay [1] came to 37.4%; in assay [2], 36.1%.
For `c1csc(-c2nnc(-c3ccc(N4CCOCC4)cc3)o2)c1`, in that order: 56.9% and 54.2%.
The corresponding values for `CC1CCC(C(C)C)C(OC(=O)Cn2c(-c3ccccc3)[n+](C)c3ccccc32)C1` (centres undefined) are 70.2% and 61.2%.
The corresponding values for `CCOC(=O)c1sc(NC(=O)c2ccccc2OC)nc1C` are 26.1% and 31.9%.
For `CSc1nnc(NC(=O)c2nc(S(=O)(=O)Cc3cccc(C)c3)ncc2Cl)s1`, the activity came out at 93% in assay [1] and 88.3% in assay [2].
For `CCc1ccc2nc(N(CCCN(C)C)C(=O)c3ccc(C(=O)c4ccccc4)cc3)sc2c1`, in that order: 50.6% and 18.7%.
Consider `CCCOc1ccc(-c2nc(N3CCN(C)CC3)c3ccccc3n2)cc1`, for which the activity in assay [1] was 71%; in assay [2] it was 67.7%.
For `O=C(Nc1ccc(N2CCN(C(=O)c3cccs3)CC2)cc1)c1ccc([N+](=O)[O-])o1`, in that order: 86.7% and 99.8%.
For `Cc1nc(N)nc(N)c1/C=C/C(C)(C)c1ccc(Cl)cc1`, in that order: 54.5% and 61.7%.
`C/C(=N\NC(=O)c1cccc(O)c1)c1cccc(NC(=O)c2ccc(F)cc2)c1`: the activity in assay [1] was 74.5%; in assay [2], 77.4%.
In the case of `O=C(N/N=C/c1cccs1)c1ccc2c(c1)OCO2`, the activity in assay [1] is 71.7%; in assay [2] it was 66%.
`CC(=O)N1CCc2c(sc(NC(=O)c3ccc([N+](=O)[O-])o3)c2C(N)=O)C1`: the activity was found to be 51.4% in assay [1] and 90.9% in assay [2].
The corresponding values for `CC(=O)c1cccc(NC(=O)CSc2ccc(-c3ccc4c(c3)OCO4)nn2)c1` are 52.1% and 50%.
For `CC(C)(C)c1ccc(C(=O)O/N=C(\N)Cc2cccs2)cc1`, in that order: 98.6% and 77.5%.
For `Cc1ccc(C(=O)Nc2ccc3c(c2)OCO3)cc1`, in that order: 75.8% and 63%.
In the case of `COc1ccc(-c2ccc(SC)nn2)cc1`, the activity is 88.9% in assay [1] and 90.2% in assay [2].
For `O=C(Nc1nc2ccccc2[nH]1)c1ccc([N+](=O)[O-])cc1`, in that order: 53.4% and 35%.
The corresponding values for `Nc1cc2sc(-c3ccc(C(=O)O)cc3)nc2cc1Cl` are 52.8% and 42.5%.
For `C=CCn1c2ccccc2c(=O)c2cc(C#CC3(O)CCCCC3)ccc21`, in that order: 83.7% and 79.7%.
Regarding `CCN1CCN(c2c(Cl)cccc2NC(=O)c2ccc([N+](=O)[O-])o2)CC1`, the activity in assay [1] was found to be 52.3%; in assay [2], 61.3%.
For `Cc1ccc2nc(-c3ccccn3)oc2c1`, in that order: 75.3% and 64.1%.
For `C/C(=N\NC(=O)c1ccc(Cl)cc1)c1ccccn1`, in that order: 32.2% and 51%.
The corresponding values for `O=C(Nc1ccc2c(c1)nc1n2CCSC1)c1ccco1` are 77.4% and 75.2%.
As for `Nc1nc(-c2ccc(-c3ccccc3)cc2)cs1`, the activity in assay [1] was 51.2%; in assay [2], 50.7%.
Turning to `COc1ccc(C[C@H](N)C(=O)N[C@H]2[C@@H](O)[C@H](n3cnc4c(N(C)C)ncnc43)O[C@@H]2CO)cc1`, the activity was found to be 98.4% in assay [1] and 99.2% in assay [2].
For `O=c1[nH]c2ccccc2nc1/C=C/c1ccc(Cl)cc1`, in that order: 64.9% and 74.2%.
Regarding `COC(=O)c1ccc(CCc2cc(O)c(Br)cc2O)cc1`, the activity in assay [1] stood at 15%; in assay [2] it was 19.7%.
For `O=C(Cn1ncc(Cl)c(Cl)c1=O)c1ccc(Cl)cc1`, in that order: 99.7% and 99.6%.
Turning to `Cc1cccc(C(=O)Nc2ccc(C(=O)Nc3ccc(O)cc3)cc2)c1`, the activity in assay [1] came out at 79.9%; in assay [2] it was 89.1%.
Take `Cc1onc(-c2ccccc2Cl)c1C(=O)O/N=C(\N)c1cccc([N+](=O)[O-])c1`: the activity in assay [1] amounted to 92.2%; in assay [2], 93.3%.
The corresponding values for `Cc1ccc(C)c(C(=O)O/N=C(\N)c2ccc(Br)cc2)c1` are 80.1% and 78.7%.
